Measurements as given in the supplement of paper PMC9262897, “Low-cost anti-mycobacterial drug discovery using engineered E. coli” (Nature Communications, 2022).
Counter-ions that a name gives are not always drawn. ± gives the standard deviation of the averaged measurements.

Key:
Test in all cases: growth (OD600 after 10 h); higher = more growth (less inhibition)
[1] = test system: E. coli TESEC Alr+ wild-type control; conditions: compound 0.1 mM; raw OD600 reference: median of DMSO wells 0.241, cell-free background 0.041
Method: (§1)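 TESEC Mtb Alr E. coli, or the Alr+ wild-type control, in 384-well plates with Prestwick library compounds at 0.1 mM and 1% DMSO, across arabinose induction levels of 1E3 to 1E7 nM. Growth is read as OD600 after 10 h at 37 °C in triplicate biological replicates.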

E. coli TESEC Mtb Alr [2] = conditions: compound 0.1 mM
Method: as §1

E. coli TESEC Mtb Asd = conditions: compound 0.1 mM
Method: (§2)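 TESEC E. coli strains in which the native enzyme is deleted and replaced by arabinose-inducible Mtb Asd, DapB, CysH or TrpD, each grown in its selective medium. Strains were screened against the Prestwick library at 0.1 mM and 1% DMSO in 384-well format at low and high arabinose induction. Growth is read as OD600 after 10 h in triplicate.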

E. coli TESEC Mtb DapB = conditions: compound 0.1 mM
Method: as §2

E. coli TESEC Mtb Alr [3] = conditions: compound 0.1 mM; remark: listed apart in the source
Method: (§3)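 TESEC Mtb Alr E. coli (ΔaraC ΔtolC ΔentC Δalr ΔdadX, arabinose-inducible Mtb Alr) or the Alr+ wild-type control strain, grown in defined M9-fructose medium without D-alanine in 96-well plates with Prestwick library compounds at 0.1 mM and 1% DMSO. Low Alr induction is 0.1 µM arabinose and high induction is 10 mM arabinose.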

[4] = test system: E. coli TESEC Alr+ wild-type control; conditions: compound 0.1 mM; raw OD600 reference: median of DMSO wells 0.49, cell-free background 0.052
Method: as §3

[5] = arabinose 1000 nM, raw OD600 reference: median of DMSO wells 0.294, cell-free background 0.041
[6] = arabinose 10000 nM, raw OD600 reference: median of DMSO wells 0.264, cell-free background 0.041
[7] = arabinose 100000 nM, raw OD600 reference: median of DMSO wells 0.201, cell-free background 0.041
[8] = arabinose 1000000 nM, raw OD600 reference: median of DMSO wells 0.193, cell-free background 0.041
[9] = arabinose 10000000 nM, raw OD600 reference: median of DMSO wells 0.146, cell-free background 0.041
[10] = arabinose induction (level): High, raw OD600 reference: median of DMSO wells 0.331, cell-free background 0.041
[11] = arabinose induction (level): Low, raw OD600 reference: median of DMSO wells 0.417, cell-free background 0.041
[12] = arabinose induction (level): High, raw OD600 reference: median of DMSO wells […], cell-free background 0.041
[13] = arabinose induction (level): Low, raw OD600 reference: median of DMSO wells 0.227, cell-free background 0.041
[14] = arabinose 100 nM, raw OD600 reference: median of DMSO wells 0.413, cell-free background 0.052
[15] = arabinose 10000000 nM, raw OD600 reference: median of DMSO wells […], cell-free background 0.052

SMILES	growth [1]	growth (E. coli TESEC Mtb Alr [2]; [5])	growth (E. coli TESEC Mtb Alr [2]; [6])	growth (E. coli TESEC Mtb Alr [2]; [7])	growth (E. coli TESEC Mtb Alr [2]; [8])	growth (E. coli TESEC Mtb Alr [2]; [9])	growth (E. coli TESEC Mtb Asd; [10])	growth (E. coli TESEC Mtb Asd; [11])	growth (E. coli TESEC Mtb DapB; [12])	growth (E. coli TESEC Mtb DapB; [13])	growth (E. coli TESEC Mtb Alr [3]; [14])	growth (E. coli TESEC Mtb Alr [3]; [15])	growth [4]
CCCCOc1ccc(OCCCN2CCOCC2)cc1 [Pramoxine hydrochloride]	0.199 ± 0.0084	0.268 ± 0.018	0.263 ± 0.011	0.195 ± 0.013	0.146 ± 0.0024	0.163 ± 0.0035	0.362 ± 0.03	0.403 ± 0.022	0.183 ± 0.014	0.226 ± 0.0093	0.408 ± 0.0076	0.332 ± 0.011	
CN1[C@@H]2CC[C@H]1C[C@@H](OC(=O)c1c[nH]c3ccccc13)C2 [Tropisetron HCl]	0.224 ± 0.0054	0.294 ± 0.0064	0.273 ± 0.0034	0.216 ± 0.036	0.177 ± 0.0038	0.158 ± 0.0026	0.305 ± 0.044	0.319 ± 0.034			0.402 ± 0.012	0.359 ± 0.0044	0.53 ± 0.08
CC(C)(C)CC(C)(C)c1ccc(OCCOCC[N+](C)(C)Cc2ccccc2)cc1 [Benzethonium chloride]	0.0416 ± 0.00072	0.0415 ± 0.0011	0.0413 ± 0.0002	0.0425 ± 0.0011	0.04103 ± 0.00021	0.0418 ± 0.00044	0.0499 ± 0.00098	0.0496 ± 0.0017			0.0552 ± 0.0016	0.0504 ± 0.00059	0.04753 ± 0.00035
Cc1ccc(C)c(OCCCC(C)(C)C(=O)O)c1 [Gemfibrozil]	0.2143 ± 0.0012	0.258 ± 0.0058	0.22 ± 0.0045	0.163 ± 0.0097	0.153 ± 0.0071	0.121 ± 0.0017	0.202 ± 0.051	0.214 ± 0.0039			0.354 ± 0.037	0.261 ± 0.011	0.41 ± 0.018
Cc1cn([C@H]2C[C@H](N=[N+]=[N-])[C@@H](CO)O2)c(=O)[nH]c1=O [Zidovudine, AZT]	0.0935 ± 0.0041	0.0804 ± 0.011	0.0544 ± 0.0014	0.0839 ± 0.0005	0.0604 ± 0.0022	0.103 ± 0.0045	0.1 ± 0.0079	0.0819 ± 0.012	0.148 ± 0.0088	0.0825 ± 0.0056	0.166 ± 0.012	0.125 ± 0.017	
N#CC(c1ccc(Cl)cc1)c1c(Cl)cc(-n2ncc(=O)[nH]c2=O)cc1Cl (configuration not stated) [Diclazuril]	0.0414 ± 0.00047	0.0423 ± 0.004	0.0402 ± 0.0002	0.0425 ± 0.0014	0.0405 ± 0.00045	0.0479 ± 0.0017	0.048 ± 0.0019	0.0482 ± 0.002	0.0518 ± 0.0015	0.0496 ± 0.0011	0.0632 ± 0.00095	0.0529 ± 0.00089	
N[C@@H](C(=O)N[C@@H]1C(=O)N2C(C(=O)O)=C(Cl)CS[C@H]12)c1ccccc1 [Cefaclor hydrate]	0.264 ± 0.0067	0.315 ± 0.0086	0.249 ± 0.0072	0.244 ± 0.025	0.1991 ± 0.0017	0.158 ± 0.021	0.333 ± 0.052	0.425 ± 0.067			0.224 ± 0.036	0.354 ± 0.032	0.489 ± 0.033
Cc1cccc(Nc2ccncc2S(=O)(=O)NC(=O)NC(C)C)c1 [Torsemide]	0.222 ± 0.005	0.29 ± 0.012	0.257 ± 0.019	0.168 ± 0.012	0.17 ± 0.0046	0.16 ± 0.0021	0.228 ± 0.029	0.353 ± 0.095			0.403 ± 0.016	0.326 ± 0.025	0.477 ± 0.021
CCCCC1=NC2(CCCC2)C(=O)N1Cc1ccc(-c2ccccc2-c2nnn[nH]2)cc1 [Irbesartan]	0.152 ± 0.0053	0.227 ± 0.0037	0.21 ± 0.011	0.121 ± 0.0023	0.0979 ± 0.0024	0.13 ± 0.0027	0.198 ± 0.03	0.21 ± 0.029	0.204 ± 0.014	0.263 ± 0.048	0.346 ± 0.012	0.167 ± 0.014	
NS(=O)(=O)c1cc2c(cc1Cl)N=C(CSCc1ccccc1)NS2(=O)=O [Benzthiazide]	0.241 ± 0.008	0.292 ± 0.023	0.254 ± 0.0055	0.171 ± 0.017	0.169 ± 0.0062	0.132 ± 0.0022	0.286 ± 0.026	0.487 ± 0.025			0.405 ± 0.0095	0.3136 ± 0.0011	0.606 ± 0.051
CN(N=O)C(=O)N[C@H]1C(O)O[C@H](CO)[C@@H](O)[C@@H]1O (mixture of isomers) [Streptozotocin]	0.197 ± 0.0036	0.259 ± 0.028	0.2526 ± 0.0016	0.147 ± 0.0062	0.14 ± 0.0077	0.0717 ± 0.0018	0.243 ± 0.0054	0.305 ± 0.045			0.378 ± 0.019	0.0602 ± 0.0034	0.226 ± 0.025
CC(=O)OCC(=O)[C@@]1(O)CC[C@H]2[C@@H]3CCC4=CC(=O)CC[C@]4(C)[C@H]3[C@@H](O)C[C@@]21C [Cortisol acetate]	0.234 ± 0.0044	0.297 ± 0.016	0.237 ± 0.0043	0.184 ± 0.018	0.151 ± 0.0056	0.141 ± 0.0061	0.366 ± 0.052	0.506 ± 0.028			0.399 ± 0.014	0.289 ± 0.011	0.517 ± 0.032
CN(C)[C@@H]1C(=O)C(C(=O)NCNCCCC[C@H](N)C(=O)O)=C(O)[C@@]2(O)C(=O)C3=C(O)c4c(O)cccc4[C@@](C)(O)[C@H]3C[C@@H]12 [Lymecycline]	0.178 ± 0.0022	0.221 ± 0.0059	0.18 ± 0.011	0.204 ± 0.016	0.0804 ± 0.0073	0.101 ± 0.0033	0.12 ± 0.0094	0.159 ± 0.0077			0.312 ± 0.031	0.0693 ± 0.0019	0.329 ± 0.017
